# PubChem BioAssay (Tox21)
# Inconclusive results are not listed. Unmarked numbers belong to inactive results. Calls of active or inactive are those of the source. Calls come from the whole dose curve; as a rule, active = well fitted inhibition curve with a large enough effect in the signal ratio in the repeat runs (not every such curve was filed as active); inconclusive = weak or mixed curves, or effect the other way; inactive = no such curve, though single readings can be large or run the other way; the % refers to the signal ratio.
# Molecular target: Peroxisome proliferator-activated receptor delta (Homo sapiens) (UniProt Q03181)
# Test: qHTS assay to identify small molecule antagonists of the peroxisome proliferator-activated receptor delta (PPARd) signaling pathway (AID 743215);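 note: cells stimulated with agonist L165041 at 300 nM final during compound exposure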
# Conditions: HEK293H PPARd-UAS-bla, beta-lactamase FRET ratio, antagonist, 17 h; series mostly up to 62 µM; ratio activity, negative = inhibition: at the top concentration
# Description: U.S. Tox21 Program National Center for Advancing Translational Sciences [NCATS] NIH Chemical Genomics Center [NCGC] U.S. Environmental Protection Agency [EPA] National Institutes of Environmental Health Sciences [NIEHS] National Toxicology Program [NTP] U.S. Food and Drug Administration [FDA] Tox21 Assay Overview: The peroxisome proliferator-activated receptors (PPARs) are lipid-activated transcription factors of the nuclear receptor superfamily with three distinct subtypes namely PPAR alpha, PPAR delta (PPARd) and PPAR gamma. All these subtypes heterodimerizes with Retinoid X receptor (RXR) and have different physiological functions. […] To identify the compounds that inhibit PPAR-delta signaling, GeneBLAzer PPAR delta UAS-bla HEK293H cell line (Invitrogen, Carlsbad, CA, USA) containing a beta-lactamase reporter gene under the control of an Upstream Activator Sequence (UAS) was used to screen the Tox21 compound library.
# Tox21 Assay Protocol Summary: PPARd-bla cells were dispensed at 3000 cells/5uL/well in 1536-well black wall/clear bottom plates using a Multidrop Combi (Thermo Fisher Scientific, Waltham, MA) dispenser. After the assay plates were incubated at 37 C and 5% CO2 for 5 h, 23 nL of compounds dissolved in DMSO, positive controls or DMSO only was transferred to the assay plate by a Pintool station (Kalypsys, San Diego, CA), followed by addition of 1ul L165041 (300 nM, final concentration in the wells). The assay plates were incubated at 37 C for 17 h, and then 1 uL of LiveBLAzerTM B/G FRET substrate was added using a Bioraptr Flying Reagent Dispenser (FRD) workstation (Beckman Coulter, Indianapolis, IN, USA). The assay plates were incubated at room temperature for 2 h and fluorescence intensity was measured by an Envision plate reader (PerkinElmer, Shelton, CT).
# % is set by controls: 0 for no effect and ±100 for the full control effect; potency is the fitted concentration of half-maximal effect.
# Chain of Peroxisome proliferator-activated receptor delta (Homo sapiens) (Q03181 whole entry, looked up): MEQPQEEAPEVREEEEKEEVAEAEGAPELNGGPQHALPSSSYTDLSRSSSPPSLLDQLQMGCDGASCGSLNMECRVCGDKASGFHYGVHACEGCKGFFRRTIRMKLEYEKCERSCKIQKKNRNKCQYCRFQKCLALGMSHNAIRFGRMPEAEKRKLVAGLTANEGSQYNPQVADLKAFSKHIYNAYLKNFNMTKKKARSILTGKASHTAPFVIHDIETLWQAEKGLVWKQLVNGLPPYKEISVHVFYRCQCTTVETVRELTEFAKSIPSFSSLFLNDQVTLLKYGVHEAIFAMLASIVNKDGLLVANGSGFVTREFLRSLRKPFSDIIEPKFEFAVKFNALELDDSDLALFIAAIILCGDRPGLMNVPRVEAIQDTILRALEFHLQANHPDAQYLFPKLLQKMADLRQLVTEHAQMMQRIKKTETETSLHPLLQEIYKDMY
Structure (SMILES),"ratio activity, negative = inhibition",Potency
COP(=S)(OC)Oc1cc(Cl)c(I)cc1Cl,-18.4%,–
CCCN(CCC)c1c([N+](=O)[O-])cc(S(C)(=O)=O)cc1[N+](=O)[O-],-13.2%,–
COC(=O)C(C)N(C(=O)Cc1ccccc1)c1c(C)cccc1C (stereo not given),-0.435%,–
Cc1ccccc1CCl,17.4%,–
ClP(Cl)(Cl)(Cl)Cl,-6.93% [at 80.4 µM],–
C=CC(=O)OCCCCO,15%,–
Brc1ccc(Oc2ccccc2)cc1,–,inactive
CCCCN=C=O,-6.15%,–
COC1=CC(=O)O[C@@H](CCc2ccccc2)C1,-7.77% [at 80.4 µM],–
CN1C(=O)NC(=O)C(C)(C2=CCCCC2)C1=O (stereo not given),-4.25%,–
c1ccc(C2CC2)c(OCC2=NCCN2)c1,-0.466%,–
CCCC(=O)Cl,12.3%,–
Nc1ccc([N+](=O)[O-])cc1[N+](=O)[O-],-12%,–
IC(I)=C(I)I,–,15.5 µM (active)
CCCN(CC1CC1)c1c([N+](=O)[O-])cc(C(F)(F)F)cc1[N+](=O)[O-],3.15%,–
CCOP(=O)(OCC)O/C(=C/Cl)c1ccc(Cl)cc1Cl,1.06%,–
Cc1c(F)c(F)c(COC(=O)C2C(/C=C(\Cl)C(F)(F)F)C2(C)C)c(F)c1F (stereo not given),-7.93%,–
C[C@]12CC[C@H]3[C@@H](CCC4=CC(=O)CC[C@@H]43)[C@@H]1CC[C@@H]2OC(=O)CCC1CCCCC1,20.5%,–
O=C1NCN(c2ccccc2)C12CCN(CCCOc1ccc(F)cc1)CC2,-7.82%,–
COP(=S)(OC)Oc1ccc([N+](=O)[O-])cc1Cl,-9.63%,–

Structure (SMILES),"ratio activity, negative = inhibition",Potency
CC(C)N(CCC(C(N)=O)(c1ccccc1)c1ccccn1)C(C)C (stereo not given),-20.6%,–
Cn1sc(Cl)cc1=O,1.24%,–
ClCc1cccc(Cl)c1,5.54%,–
CC(=O)c1cc2c(cc1C)C(C)(C)C(C)CC2(C)C (stereo not given),5.15%,–
O=[N+]([O-])c1cc(C(F)(F)F)cc([N+](=O)[O-])c1Cl,-6.79% [at 80.4 µM],–
CCOS(C)(=O)=O,10.3% [at 80.4 µM],–
CCN(C)N=O,-8.99%,–
CCCCNP(N)(N)=S,-3.13%,–
CCOP(=O)(OCC)Oc1ccc([N+](=O)[O-])cc1,-26.8%,–
N#Cc1cc(I)c(O)c(I)c1,4.01%,–
COC(=O)C(Br)CBr (stereo not given),12.1%,–
NCC(CC(=O)O)c1ccc(Cl)cc1 (stereo not given),-0.236% [at 0.575 µM],–
CC1(C)CCC(Cc2ccc(Cl)cc2)C1(O)Cn1cncn1 (stereo not given),-0.456%,–
CC(C)(OO)c1ccccc1,3.68%,–
COc1nn(C(=O)NS(=O)(=O)c2ccccc2OC(F)(F)F)c(=O)n1C,11.8%,–
C=CCC1([C@H](C)CCC)C(=O)NC(=O)NC1=O,5.87% [at 80.4 µM],–
O=C(O)C(F)(F)C(F)(F)C(F)(F)C(F)(F)C(F)(F)C(F)(F)C(F)(F)C(F)(F)C(F)(F)F,5.44%,–
CNP(=O)(OC)Oc1ccc(C(C)(C)C)cc1Cl (stereo not given),1.35%,–
CCCCCCCCOC(=O)c1ccc(C(=O)OCCCCCCCC)c(C(=O)OCCCCCCCC)c1,7.16% [at 80.4 µM],–
O=[N+]([O-])c1ccc(F)c([N+](=O)[O-])c1,-4.3% [at 80.4 µM],–
